Screening data as filed in PubChem.
An excerpt weighted towards active compounds, which were near 0.5% of everything screened.
E coli growth-1 – counter-screen for AddAB inhibitors: E. coli growth inhibition; inhibition, % at 11.9 µM; E. coli V3065 growth, OD600 absorbance, 18 h; 330,000 compounds, 0.27% hits;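 active means inhibition above the campaign's mean inhibition across all tested compounds plus 3 SD, cut at about 9.9% in these data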;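 further: uninfected addAB+ strain grown without phage in ampicillin broth; 0% = DMSO wells and 100% = ciprofloxacin 0.95 µg/ml wells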
phage Ecoli inh – E. coli growth loss with phage present; growth absorbance; 360,000 compounds, 0.26% hits; inhibition, % at 11.9 µM; in the data active means inhibition above about 11%
AddAB inh – less growth of phage-infected E. coli with AddAB; E. coli expressing H. pylori AddAB, absorbance growth; inhibition, % at 11.9 µM; 330,000 compounds, 0.29% hits; in the data active means inhibition above about 12%;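 further: 0% = vehicle wells of infected cells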
E coli growth-2 – blocks Escherichia coli growth. OD600, 23 h; active compounds read low. OD600 absorbance (test concentration not listed). 330,000 compounds, 0.21% hits. AID 1053175;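 active means OD600 absorbance below the run mean of sample wells minus 3.6 SD, in any replicate, cut at about 0.56 in these data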
Tat transport – E. coli Tat transport inhibition. inhibition, % at 10 µM. E. coli MC4100 TorA-mCherry Tat export, fluorescence. 340,000 compounds, 0.036% hits;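 active means mean replicate inhibition at least 50% and at least half of replicates individually reaching 50%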;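 further: exported cargo escapes ClpAP degradation while cytoplasmic cargo is degraded and loses fluorescence; 0% = median of neutral control wells and 100% = median of NaSCN control wells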
* hit, by the source's call; · = no result given.

SMILES	E coli growth-1	phage Ecoli inh	AddAB inh	E coli growth-2	Tat transport
CCOC(=O)C1C2COc3ccc(C)cc3C2N2C(=O)CN(Cc3ccc(F)cc3)C(=O)[C@@]12C (stereo partly drawn)	·	·	·	0.7	·
CC(=O)N1CCc2c(sc(NC(=O)c3ccc([N+](=O)[O-])o3)c2C#N)C1	·	8	·	0.67	3
COC(=O)c1ccc(NC(=O)Nc2ccc(F)cc2)cc1	3	4	4	0.51*	-5
CCCC=C1CCCOC(C(=O)NCCN2CCOCC2)(C(F)(F)F)C1 (stereo not drawn)	·	·	·	0.71	·
COc1ccc(CNC(=O)C2CC=CC3CCN(Cc4ccc(Cl)c(Cl)c4)C(=O)C32)cc1 (stereo not drawn)	·	·	·	0.69	·
C=CC1=C(C(=O)O)N2C(=O)C(NC(=O)C(=NOCC(=O)O)c3csc(N)n3)C2SC1 (stereo not drawn)	·	·	·	0.062*	·
Cc1ccn2c(Nc3ccc4c(c3)OCO4)c(-c3ccccn3)nc2c1	3	2	6	0.43*	-12
CC(=O)NC(c1cccc([N+](=O)[O-])c1)c1ccc2cccnc2c1O (stereo not drawn)	·	11	·	·	-5
CCCCN1CCC2C=CCC(C(=O)NCc3ccc(OC)cc3)C2C1=O (stereo not drawn)	·	·	·	0.69	·
N=c1oc2ccccc2cc1C(=O)NN=Cc1ccccc1	·	·	·	0.72	·
NC1=NC[C@@H](CC2CCCCC2)N1CCc1cc(C(F)(F)F)cc(C(F)(F)F)c1	-1	·	-2	0.062*	-5
COc1ccc(NC(=O)NNC(=O)c2ccc3ccccc3c2O)c(OC)c1	7	12*	10	0.71	6
CCCOc1ccc(C(=O)NNC(=S)NC(=O)c2ccco2)cc1	1	4	4	0.55	-3
COc1ccc(NC(=O)Nc2cccc([N+](=O)[O-])c2)cc1Cl	-1	6	2	0.52*	2
Cc1ccc(NC(=O)CCC(=O)N/N=C/c2ccc([N+](=O)[O-])o2)cc1C	7	4	7	·	1
Cc1csc(N=Cc2ccc([N+](=O)[O-])o2)n1	·	12*	·	·	·
COc1ccc(C=NN2CCOCC2)cc1O	·	·	·	0.55*	·
CC1C(NC(=O)C(=NOC(C)(C)C(=O)O)c2csc(N)n2)C(=O)N1S(=O)(=O)O (stereo not drawn)	·	·	·	0.059*	·
NC(N)=NN=Cc1ccc(OCc2ccc(Cl)cc2Cl)cc1	·	·	·	0.048*	·
CC1=NN(C(N)=S)C(=O)C1N=Nc1cccc2ccccc12 (stereo not drawn)	14*	·	7	·	·
COc1ccc(CC(N)C(=O)NC2C(CO)OC(n3cnc4c(N(C)C)ncnc43)C2O)cc1 (stereo not drawn)	·	·	·	0.3*	·
OC(CNCCC1C=Nc2ccccc21)Cn1c2ccc(Cl)cc2c2cc(Cl)ccc21 (stereo not drawn)	0	5	3	0.054*	-1
COc1ccc2c(c1)OCC1C2N2C(=O)CN(CCc3c[nH]c4ccccc34)C(=O)[C@@]2(C)C1c1ccccc1 (stereo partly drawn)	·	·	·	0.71	·
O=C(NNc1ccc(O)cc1)c1ccc(Br)cc1	6	10	7	0.44*	-1
CC(=O)NC(CC(=O)N(C)Cc1cccc(Cl)c1Cl)c1ccccc1 (stereo not drawn)	3	2	1	0.54*	-8
SMILES	E coli growth-1	phage Ecoli inh	AddAB inh	E coli growth-2	Tat transport
O=C(COc1ccc(Cl)cc1)Nc1ncc([N+](=O)[O-])s1	·	3	·	0.66	-5
C#CCOCCOCCOCCNc1nc(N2CCN(C(=O)CCCCCCCCCCNC(=O)Cn3cc(CC(C)O)nn3)CC2)nc(N2CCN(C(=O)CCCCCCCCCCNC(=O)C(CCC(=O)O)n3cc(CCCCCN)nn3)CC2)n1 (stereo not drawn)	·	·	·	0.66	·
CCNC1CN(CCCOC)S(=O)(=O)c2sc(S(N)(=O)=O)cc21 (stereo not drawn)	·	·	·	0.66	·
CCC(CC)c1nnc(NC(=O)CCN2C(=O)c3ccccc3C2=O)s1	-1	2	0	0.76	3
O=C(O)CC1c2cc(F)ccc2S(=O)(=O)N1C1CCCCC1 (stereo not drawn)	·	·	·	0.65	·
C=CCCC(Cc1ccc(F)cc1)C(=O)OCC(NC(=O)C(CC=C)CC(=O)NCCO)c1ccccc1 (stereo not drawn)	·	·	·	0.74	·
COc1ccc2cc(C(c3nnnn3C3CCCCC3)N3CCCCCC3)c3nnnn3c2c1 (stereo not drawn)	0	0	0	0.73	-6
CCCOc1ccc(C(=O)NC(=S)N2CCN(c3ncc4c(=O)c(C(=O)O)cn(CC)c4n3)CC2)cc1	·	3	·	·	·
Cc1c2ccncc2cc2c1[nH]c1ccccc12	·	4	·	0.41*	4
CCOC(=O)C1CN(c2cc3c(cc2F)c(=O)c(C(=O)O)cn3CC)OC1C(=O)OCC (stereo not drawn)	-1	4	3	0.66	0
